Growth data for 40 compounds are collected here from PubChem BioAssay (NCI).

About 83,000 compounds went through this panel and 20% of them were active in at least one assay; those are over-represented in the sample as a whole.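 Note: values are percent growth. 100 is the growth of untreated cells, values between 100 and 0 indicate rising inhibition; between -100 and 0 indicates cell death.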 Values without a mark were called inactive. The source made the active and inactive calls.

This assay has as its system ACHN renal. Briefly: NCI-60 one-dose screen, 48 h (100 = growth as untreated, 0 = no growth, -100 = all killed). Conditions: 10 µM unless noted. The procedure: Growth inhibition of the ACHN human tumor cell line is measured as a screen for anti-cancer activity. Cells are grown in 96 well plates and exposed to the test compound for 48 hours. Compounds are tested at a single concentration, which is 10^-5 M for most compounds. The reported endpoint is percent growth (GI% or GIPRCNT), where numbers from 0 - 100% represent growth inhibition, and numbers from -100% - 0 represent cell death. For example, a value of 40 represents 60% growth inhibition. A value of 0 means no net growth occurred over the course of the experiment. A value of -40 indicates 40% of cells at the beginning of the experiment died by the end of the experiment. A value of -100 means all cells are dead at the end of the experiment.
NCI-60 Human Tumor Cell Lines Screen was performed using the standard one-dose NCI protocol, which is described in more detail at https://dtp.cancer.gov/discovery_development/nci-60/default.htm.
Compounds with GIPRCNT values below 10 were considered active. Activity score was based on GIPRCNT using the following formula: […]
Score is 0 for GIPRCNT values of 100 or above, 50 for GIPRCNT values of 0, and 100 for GIPRCNT values of -100.
With `CCCCC/C=C\C/C=C/CCCCCCCCNC(=O)Nc1ccc([N+](=O)[O-])cc1`, the growth is 65.8%.

`Cc1nc2cc(Nc3nc(Nc4ccc(F)cc4)nc(N4CCN(C)CC4)n3)ccc2n1Cc1ccccc1`: the growth is 9.69% (active).

As for `CC1=C(C/C=C(\C)CCC[C@H](C)CCC[C@H](C)CCCC(C)C)C(=O)c2ccccc2C1=O`, the growth is 104%.

As for `COc1ccc(S(=O)(=O)ON=C2C=C(C)C(=O)C(C)=C2)cc1`, the growth is 46%.

`Cc1ccc2c(N/N=C\c3ccco3)cc(C)nc2n1`: the growth was 39.5%.

With `CC1=CN2C(=NC3=C(CCCC/C3=C\c3ccccc3)C2c2ccccc2)S1` (stereo not given), the growth is 99.5%.

With `O=C1CC2c3cc(-c4cc5ccccc5o4)ccc3CCN2C(=O)N1c1ccccc1` (stereo not given), the growth is 99.6%.

Take `Cn1c(=O)c(S(=O)(=O)c2ccccc2)cc2ccc3c(cnn3-c3ccc(Cl)cc3)c21`: the growth was 58.2%.

In the case of `Cc1cccc2c(=O)c3c(sc12)c(NCCCN)nc1ccccc13`, the growth is -82.9% (active).

As to `COC1(OC)C2(Cl)C=C(c3ccccc3)C1(Cl)C(Cl)=C2Cl` (stereo not given), the growth is 108%.

Take `Brc1ccc(Br)nn1`: the growth is 2.74% (active).

With `CCCCc1ccc(C(O)(CCN2CC3CCC(CC3)C2)c2ccccc2)cc1` (stereo not given), the growth is 94.5%.

Take `COc1ccc(/C=C(\C#N)c2ccc(OC)cc2)cc1`: the growth was 88.3%.

Consider `O=c1[nH]c(-c2ccncc2)nc2sc3c(c12)CCCCCC3`, for which the growth is 49.9%.

Consider `COc1ccc(/C=N/NC(=O)c2cnn(CC(O)Cc3ccccc3)c2N)cc1OC1CCCC1` (stereo not given), for which the growth was 87.5%.

As for `O=C1CCC(N2Cc3c(C#CCCCNC(=O)c4cc5c(o4)C(=O)c4ccccc4C5=O)cccc3C2=O)C(=O)N1` (stereo not given), the growth is 71.7%.

As for `COc1nc2c(cc1S(=O)(=O)c1ccccc1)CCc1c-2cnn1-c1ccccc1Cl`, the growth is 62.5%.

Consider `COc1ccc(C(=O)COc2cccc(/C=C3\CSc4ccc(C)cc4C3=O)c2)cc1`, for which the growth was 101%.

Consider `COC(=O)[C@H]1CCCN1C(=O)[C@H]1CCCN1C(=O)[C@@H](Cc1c[nH]c2ccccc12)NC(=S)Nc1cc(C(F)(F)F)cc(C(F)(F)F)c1`, for which the growth was 44.3%.

For the compound `Cc1cc(C)c(S(=O)O)c(C)c1`, the growth is 103%.

As to `Nc1cccc2c(=S)c3ccccc3[nH]c12`, the growth was 92.7%.

In the case of `Oc1ccccc1/C=N/Nc1nc2ccccc2s1`, the growth is 43.1%.

Regarding `COc1ccc(C2CC(c3cc(OC)c(OC)c(OC)c3)=NN2c2ccc(S(N)(=O)=O)cc2)cc1` (stereo not given), the growth was 76.5%.

For the compound `FC(F)(F)Oc1ccc2c(c1)C[C@H]1C[C@@H](c3ccoc3)N2O1`, the growth is 94%.

Regarding `CCN1CCN(c2ccc(Nc3ncc4ccc5ncn(C(C)C)c5c4n3)nc2)CC1`, the growth was 2.84% (active).

In the case of `NC(=O)c1nc2c([nH]c1=O)CCCC2`, the growth was 106%.

In the case of `O=C(N/N=C/c1ccc2c(c1)OCO2)c1cnn2c1NC(c1ccccc1)C2` (stereo not given), the growth is 46%.

In the case of `COc1cccc(C2C3=C(COC3=O)N(CCO)c3cc4c(cc32)OCO4)c1` (stereo not given), the growth is 48.4%.

Turning to `COc1ccc(-c2nc3sc(C)cn3c2/C=C/C(=O)c2cc(OC)c(OC)c(OC)c2)cc1`, the growth was 54.4%.

As to `O=c1nc(NO)[nH]c(=O)n1Cc1ccccc1`, the growth is 101%.

For the compound `COc1ccc(OC2=CC(=O)c3ccc(C)nc3C2=O)cc1`, the growth was 51.4%.

In the case of `Cc1nc(NN)c([N+](=O)[O-])c(NN)n1`, the growth was 110%.

As to `CC(C)OC1=C(Cl)C(=O)c2ccccc2C1=O`, the growth is 98.5%.

`Cc1nc2cc(Nc3nc(NCCO)nc(Nc4ccc(F)cc4)n3)ccc2n1Cc1ccccc1`: the growth was 98.3%.

For `Cn1c(=O)c2c(-c3ccccc3F)n(-c3ccc4c(c3)OCO4)cc2n(C)c1=O`, the growth was 100%.

Turning to `C=CC(=O)N1CC2(CCC(n3nc(-c4ccc(Oc5ccccc5)cc4)c4c(N)ncnc43)CC2)C1`, the growth is -83.6% (active).

Turning to `COc1ccccc1-n1c(SCc2cc(OC)c(OC)c(OC)c2)nc2ccc(Cl)cc2c1=O`, the growth was 44.2%.

`CCN1C(=O)C2(Nc3ccccc3S2)c2cc(C)ccc21` (stereo not given): the growth was 94.2%.

On to `COc1cc2nc(SCc3cc(OC)c(OC)c(OC)c3)n(-c3ccccc3OC)c(=O)c2cc1OC`, for which the growth was 88.5%.

On to `COc1cccc2c(=O)c3c(sc12)c(NCCN(C)C)nc1ccccc13`, for which the growth is 8.6% (active).
